Results filed as inconclusive are left out. Active and inactive are the calls of the source.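 Rule for the calls, unless noted: active = inhibition above 50%, about 3 SD of the validation set; inactive = the rest.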
Tests used:
[1] = yeast TOR pathway RPL19A-GFP modulators, primary screen, cell-based, S. cerevisiae, multiplex flow cytometry (AID 1862; in the data active = percent of DMSO control GFP below about 86%;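 note: lower values mimic rapamycin by blocking the RPL19A rise seen in DMSO cells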); details: S. cerevisiae RPL19A-GFP strain, flow cytometry fluorescence, 3 h; at 10 µM; stronger effect = lower value
[2] = modulators of MEP2-GFP levels in yeast, primary screen, S. cerevisiae, multiplex flow cytometry (AID 1867;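 active = GFP response, as percent of the DMSO control, above the screen-wide mean plus 3 SD, about 139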;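 note: median GFP channel fluorescence of barcode-gated MEP2-GFP cells measured by flow cytometry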); details: S. cerevisiae MEP2-GFP strain, 3 h, at 10 µM, stronger effect = higher value, 100% means same as DMSO wells
[3] = modulators of CIT2-GFP expression in yeast, primary screen, S. cerevisiae, GFP fusion, multiplex flow cytometry (AID 1870;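 active = percent response above a set limit, the screen-wide mean plus 3 SD, cut at about 130% in these data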;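 note: barcoded CIT2-GFP strain pooled with four other GFP strains with rapamycin as positive control; median GFP fluorescence per well over plate mean of DMSO wells so 100% = DMSO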); details: 3 h, at 10 µM, stronger effect = higher value
[4] = modulators of LAP4-GFP expression in yeast, primary screen, S. cerevisiae, multiplex flow cytometry (AID 1873;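 active = GFP signal, as percent of the solvent control, above the screen mean plus 3 SD, about 149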); details: 3 h, at 10 µM, stronger effect = higher value
[5] = modulators of AGP1-GFP expression in yeast TOR pathway, primary screen, cell-based, multiplex flow cytometry, S. cerevisiae (AID 1887;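 active = GFP signal above the screen-wide mean plus 3 SD, that is over about 124.5% of the solvent control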;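 note: AGP1-GFP fusion strain of S. cerevisiae within a five-strain barcoded multiplex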); details: 3 h, at 10 µM, stronger effect = higher value
[6] = inhibitors of CD8+ T cell-vesicle binding, pilot screen, LFA-1/ICAM-1 modulator project, MLPCN validation set, flow cytometry (AID 2523;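 active = response below a set limit, under 55% cells CD8-positive and vesicle-bound, and CD8 cells' 90th-percentile brightness under 279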;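 for vesicle binding response: mean PE anti-B7-1 fluorescence of CD8+ cells relative to row control; 100% = QL9-loaded vesicles with DMSO vehicle in the same plate row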); details: 2C mouse CD8+ T cells, at 7 µM, stronger effect = lower value; double positive events: measured here: CD8+/vesicle+ event percentage
[7] = target: Integrin beta-1 (Homo sapiens) + Integrin alpha-4 (Homo sapiens) (UniProt P13612+P05556); assay: inhibition of HUTS-21 binding to VLA-4, pilot screen, VLA-4 allosteric modulator project, U937 cells, HUTS-21 mAb, flow cytometry, validation set (AID 2674); details: HUTS-21 LIBS mAb binding, at 6.7 µM, stronger effect = higher value, binding induced by LDV ligand;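 note: antibody binding induced by the VLA-4 ligand LDV present at three times its Kd; 0% = LDV ligand with antibody and no compound and 100% = antibody without LDV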
Sequence of Integrin beta-1 (Homo sapiens) + Integrin alpha-4 (Homo sapiens) (P05556 whole entry, looked up): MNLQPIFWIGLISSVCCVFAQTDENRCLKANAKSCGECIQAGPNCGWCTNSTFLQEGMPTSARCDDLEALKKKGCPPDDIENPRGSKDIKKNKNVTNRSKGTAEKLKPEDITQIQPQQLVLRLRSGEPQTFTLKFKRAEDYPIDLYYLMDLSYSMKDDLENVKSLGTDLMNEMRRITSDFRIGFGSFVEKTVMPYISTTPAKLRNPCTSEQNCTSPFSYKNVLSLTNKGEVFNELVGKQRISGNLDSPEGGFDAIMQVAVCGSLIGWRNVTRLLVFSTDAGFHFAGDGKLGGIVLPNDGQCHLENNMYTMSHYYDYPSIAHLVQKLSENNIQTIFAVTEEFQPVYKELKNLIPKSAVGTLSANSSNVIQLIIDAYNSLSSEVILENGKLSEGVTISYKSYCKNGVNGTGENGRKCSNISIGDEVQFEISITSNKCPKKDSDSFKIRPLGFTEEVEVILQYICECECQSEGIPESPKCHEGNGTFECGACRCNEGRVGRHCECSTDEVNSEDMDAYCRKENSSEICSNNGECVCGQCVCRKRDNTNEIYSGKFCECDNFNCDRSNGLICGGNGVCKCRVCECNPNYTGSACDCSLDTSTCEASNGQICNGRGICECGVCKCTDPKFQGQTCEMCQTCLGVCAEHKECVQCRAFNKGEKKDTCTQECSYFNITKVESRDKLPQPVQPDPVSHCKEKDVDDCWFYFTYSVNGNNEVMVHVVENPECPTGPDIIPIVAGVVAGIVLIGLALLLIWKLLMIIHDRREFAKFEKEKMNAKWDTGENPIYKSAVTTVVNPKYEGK
Sequence of Integrin beta-1 (Homo sapiens) + Integrin alpha-4 (Homo sapiens) (P13612 whole entry, looked up): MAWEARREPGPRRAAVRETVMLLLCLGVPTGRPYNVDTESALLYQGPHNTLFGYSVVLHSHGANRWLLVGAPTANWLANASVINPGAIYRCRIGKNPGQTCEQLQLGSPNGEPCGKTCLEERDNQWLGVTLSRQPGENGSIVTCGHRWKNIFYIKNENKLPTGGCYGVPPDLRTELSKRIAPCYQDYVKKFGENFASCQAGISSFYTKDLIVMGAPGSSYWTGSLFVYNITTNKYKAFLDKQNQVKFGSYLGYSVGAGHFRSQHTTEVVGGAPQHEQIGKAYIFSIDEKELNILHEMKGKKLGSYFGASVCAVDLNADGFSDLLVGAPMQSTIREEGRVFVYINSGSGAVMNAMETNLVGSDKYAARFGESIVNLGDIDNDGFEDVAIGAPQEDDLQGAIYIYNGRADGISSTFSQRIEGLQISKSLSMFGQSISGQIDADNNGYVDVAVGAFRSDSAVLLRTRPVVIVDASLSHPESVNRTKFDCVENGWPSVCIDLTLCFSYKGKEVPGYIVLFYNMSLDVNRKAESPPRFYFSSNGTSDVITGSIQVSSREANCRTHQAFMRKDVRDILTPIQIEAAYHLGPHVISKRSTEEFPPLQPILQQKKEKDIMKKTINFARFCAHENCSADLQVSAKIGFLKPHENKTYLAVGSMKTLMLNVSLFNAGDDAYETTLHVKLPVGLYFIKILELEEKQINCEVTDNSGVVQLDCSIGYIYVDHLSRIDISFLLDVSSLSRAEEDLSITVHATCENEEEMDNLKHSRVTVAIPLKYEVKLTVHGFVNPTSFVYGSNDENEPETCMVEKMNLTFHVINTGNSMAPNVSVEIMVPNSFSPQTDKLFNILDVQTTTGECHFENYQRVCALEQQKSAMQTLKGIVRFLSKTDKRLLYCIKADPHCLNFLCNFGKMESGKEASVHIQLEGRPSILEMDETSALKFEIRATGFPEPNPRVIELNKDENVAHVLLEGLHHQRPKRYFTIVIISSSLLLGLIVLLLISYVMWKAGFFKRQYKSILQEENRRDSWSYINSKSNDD

[8] = superoxide lowering in aged yeast cells, pilot screen, validation compound set (AID 2706;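 active = superoxide response below 65% of plate, a cut near 3 SD across the whole screen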;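 note: yeast exposed to compound for one week at 30 degrees C before staining; 100% = mean of all compound wells on the same plate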); details: S. cerevisiae aging, superoxide DHE fluorescence; at 10 µM; stronger effect = lower value
[9] = target: Beta-adrenergic receptor kinase 1 (Homo sapiens) (UniProt P25098); assay: GRK2 binders displacing RNA aptamer, biochemical, validation, human GRK2, bead flow cytometry (AID 488806;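 active = aptamer binding inhibition above 30%, about 3 SD of noise from non-fluorescent compounds; inactive = inhibition at or below 30%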); details: bead-bound GRK2, FAM-aptamer displacement, at 10 µM, stronger effect = higher value
Sequence of Beta-adrenergic receptor kinase 1 (Homo sapiens) (P25098 whole entry, looked up): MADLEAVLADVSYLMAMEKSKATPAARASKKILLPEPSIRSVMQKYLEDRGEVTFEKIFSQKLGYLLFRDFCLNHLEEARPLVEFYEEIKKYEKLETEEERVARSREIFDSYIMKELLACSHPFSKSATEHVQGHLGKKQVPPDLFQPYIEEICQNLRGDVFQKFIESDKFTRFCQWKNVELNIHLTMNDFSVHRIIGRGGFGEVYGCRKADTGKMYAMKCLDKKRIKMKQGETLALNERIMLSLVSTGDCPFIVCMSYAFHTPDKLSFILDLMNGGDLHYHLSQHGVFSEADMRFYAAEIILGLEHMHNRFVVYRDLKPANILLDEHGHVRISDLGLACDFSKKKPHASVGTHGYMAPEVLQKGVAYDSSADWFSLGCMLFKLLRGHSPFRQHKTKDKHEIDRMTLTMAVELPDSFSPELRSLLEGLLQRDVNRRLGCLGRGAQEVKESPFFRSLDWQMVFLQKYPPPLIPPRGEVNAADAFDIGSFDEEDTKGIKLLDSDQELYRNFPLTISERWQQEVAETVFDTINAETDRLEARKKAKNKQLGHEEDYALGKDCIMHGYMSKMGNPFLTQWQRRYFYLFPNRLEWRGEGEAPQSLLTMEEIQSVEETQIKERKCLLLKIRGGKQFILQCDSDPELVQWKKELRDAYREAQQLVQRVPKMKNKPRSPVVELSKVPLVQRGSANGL

[10] = target: Beta-2 adrenergic receptor (Homo sapiens) (UniProt P07550); assay: beta2AR agonists driving receptor internalization, pilot screen, cell-based, FAP fluorogen, flow cytometry, validation set (AID 504459;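 active = percent response above 42, roughly 3 SD of non-fluorescent test compounds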;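 note: agonist-driven loss of surface beta2AR via internalization measured by FAP dye flow cytometry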); details: Am2.2-beta2AR cells, FAP surface receptor flow cytometry; at 10 µM; stronger effect = higher value
Sequence of Beta-2 adrenergic receptor (Homo sapiens) (P07550 whole entry, looked up): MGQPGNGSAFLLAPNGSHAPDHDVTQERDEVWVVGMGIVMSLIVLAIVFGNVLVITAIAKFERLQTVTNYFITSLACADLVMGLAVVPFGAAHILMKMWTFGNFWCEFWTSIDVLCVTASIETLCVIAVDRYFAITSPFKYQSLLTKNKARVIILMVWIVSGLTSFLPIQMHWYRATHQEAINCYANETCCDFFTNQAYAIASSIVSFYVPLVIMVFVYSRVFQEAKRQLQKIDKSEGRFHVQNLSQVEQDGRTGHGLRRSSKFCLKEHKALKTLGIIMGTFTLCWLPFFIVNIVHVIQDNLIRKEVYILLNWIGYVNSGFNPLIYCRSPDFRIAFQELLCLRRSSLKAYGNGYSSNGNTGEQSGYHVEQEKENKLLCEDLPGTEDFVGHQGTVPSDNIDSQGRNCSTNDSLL

[11] = target: AP-2 complex subunit beta (Homo sapiens) (UniProt P63010); assay: inhibitors of arrestin peptide binding to AP2, pilot screen, biochemical, validation set, GST-AP2 beads, flow cytometry (AID 504541;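 active = inhibition above 54%, about 3 SD of non-fluorescent compounds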;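 note: AP2 carries R879A mutation and is captured from E. coli lysate; bead-bound FITC arrestin peptide fluorescence measuring arrestin peptide binding to AP2; 0% = DMSO wells and 100% = excess unlabeled arrestin peptide control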); details: FITC arrestin peptide, at 10 µM, stronger effect = higher value, AP2 beta2 appendage fragment, R879A mutant
Sequence of AP-2 complex subunit beta (Homo sapiens) (P63010 whole entry, looked up, the tested form may be a part, one chain of several): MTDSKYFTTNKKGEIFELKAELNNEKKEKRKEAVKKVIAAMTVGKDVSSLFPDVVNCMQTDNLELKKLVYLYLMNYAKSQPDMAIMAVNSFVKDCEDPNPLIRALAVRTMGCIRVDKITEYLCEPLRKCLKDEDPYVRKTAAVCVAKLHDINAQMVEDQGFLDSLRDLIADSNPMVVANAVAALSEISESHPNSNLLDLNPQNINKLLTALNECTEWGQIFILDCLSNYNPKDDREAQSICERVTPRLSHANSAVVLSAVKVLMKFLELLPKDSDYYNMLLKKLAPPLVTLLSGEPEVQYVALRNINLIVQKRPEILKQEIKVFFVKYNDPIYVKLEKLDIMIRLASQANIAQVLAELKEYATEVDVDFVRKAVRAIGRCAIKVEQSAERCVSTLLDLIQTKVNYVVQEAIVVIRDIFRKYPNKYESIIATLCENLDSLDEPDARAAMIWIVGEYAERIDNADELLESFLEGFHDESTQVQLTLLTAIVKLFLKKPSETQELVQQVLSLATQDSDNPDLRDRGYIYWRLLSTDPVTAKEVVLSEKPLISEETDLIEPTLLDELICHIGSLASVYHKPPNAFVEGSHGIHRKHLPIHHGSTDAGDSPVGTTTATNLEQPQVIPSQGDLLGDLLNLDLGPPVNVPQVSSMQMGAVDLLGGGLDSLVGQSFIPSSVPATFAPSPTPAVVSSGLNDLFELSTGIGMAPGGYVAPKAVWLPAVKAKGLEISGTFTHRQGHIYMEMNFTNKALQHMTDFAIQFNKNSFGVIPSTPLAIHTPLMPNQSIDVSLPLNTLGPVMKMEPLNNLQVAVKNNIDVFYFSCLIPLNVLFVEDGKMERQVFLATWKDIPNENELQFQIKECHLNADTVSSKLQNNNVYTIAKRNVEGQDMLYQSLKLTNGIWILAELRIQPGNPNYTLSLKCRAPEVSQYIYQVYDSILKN

[12] = yeast V-ATPase proton transport modulators, S. cerevisiae, pHLuorin, HTS validation (AID 504600; in the data active = response above about 15%;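 note: plate controls were DMSO for no effect and reference compound for full effect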); details: S. cerevisiae pHLuorin cytosolic pH, at 10 µM, stronger effect = higher value
[13] = system: anti-desmoglein-3 scFv antibody binding to human DSG3; assay: inhibitors of anti-DSG3 scFv binding to DSG3, pilot screen, biochemical, validation compound set, bead-based, flow cytometry (AID 588368;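 active = binding below the plate cutoff, the plate median minus 3 SD, with a reading above zero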;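 note: signal is the median channel fluorescence of bead-bound GFP antibody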); details: Protein G beads, DSG3-Fc, scFv-GFP binding, at 10 µM, stronger effect = lower value
[14] = inhibitors of fungal efflux pumps CDR1, CDR2, MDR1, pilot screen, validation compound set, multiplex, phenotypic (AID 588506;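 active = efflux inhibition above 0.42, the validation set average plus 4 SD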;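 note: Nile Red retained in cells so higher fluorescence means more efflux inhibition; 0 = negative control wells and 1 = enniatin B 25 µM full block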); details: S. cerevisiae pump-expressing triplex, Nile Red efflux flow cytometry; at 10 µM; stronger effect = higher value; the pumps come from Candida albicans
[15] = target: ATP-binding cassette sub-family B member 6 (Homo sapiens) (UniProt Q9NP58); assay: ABCB6 transporter inhibitors, pilot screen, K562-ABCB6 cells, flow cytometry, validation set (AID 588550;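 active = inhibition above the screen-wide mean plus 3 SD, about 51%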;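 note: 0% = DMSO wells and 100% = benzethonium chloride 70 µM positive control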); details: K562-ABCB6 porphyrin accumulation, 1 h, at 10 µM, stronger effect = higher value
Sequence of ATP-binding cassette sub-family B member 6 (Homo sapiens) (Q9NP58 whole entry, looked up): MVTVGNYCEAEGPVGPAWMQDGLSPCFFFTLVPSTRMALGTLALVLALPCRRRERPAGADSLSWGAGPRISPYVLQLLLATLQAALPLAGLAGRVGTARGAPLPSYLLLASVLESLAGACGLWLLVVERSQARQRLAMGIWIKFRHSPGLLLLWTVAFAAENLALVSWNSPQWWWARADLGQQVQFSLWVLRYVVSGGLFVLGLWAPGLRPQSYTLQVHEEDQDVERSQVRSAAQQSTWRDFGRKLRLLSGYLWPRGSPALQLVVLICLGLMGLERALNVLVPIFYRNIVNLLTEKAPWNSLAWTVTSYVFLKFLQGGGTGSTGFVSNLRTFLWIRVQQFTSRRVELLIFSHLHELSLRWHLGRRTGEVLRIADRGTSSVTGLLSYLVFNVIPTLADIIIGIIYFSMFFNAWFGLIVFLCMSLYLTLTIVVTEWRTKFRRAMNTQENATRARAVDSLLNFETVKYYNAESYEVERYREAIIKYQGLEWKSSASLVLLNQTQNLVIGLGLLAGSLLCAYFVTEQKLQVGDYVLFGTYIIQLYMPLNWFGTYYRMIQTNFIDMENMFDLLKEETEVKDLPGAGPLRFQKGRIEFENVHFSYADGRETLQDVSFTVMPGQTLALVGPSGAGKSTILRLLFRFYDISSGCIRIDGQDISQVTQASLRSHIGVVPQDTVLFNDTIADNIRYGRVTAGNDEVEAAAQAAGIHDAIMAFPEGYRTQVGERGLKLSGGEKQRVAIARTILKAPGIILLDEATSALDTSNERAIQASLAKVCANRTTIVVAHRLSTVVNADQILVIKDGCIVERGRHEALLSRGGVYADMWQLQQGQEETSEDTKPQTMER

[16] = promoters of myeloid differentiation in arrested cells, primary screen, cell-based, GFP/MAC1 double positive, flow cytometry, validation set (AID 588685;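 active = differentiation response of at least 50%, scaled between solvent and reference control, from cells with both markers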;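 note: compound exposure lasts four days before antibody staining and flow analysis; 0% = DMSO wells and 100% = 5 µM fulvestrant positive control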); details: ER-HoxA9 marrow cells, stronger effect = higher value, normalized: vehicle 0, fulvestrant 100

| Compound | percent of DMSO control GFP [1] | GFP response vs DMSO [2] | percent response of DMSO control [3] | GFP response vs DMSO [4] | GFP response, % of DMSO [5] | double positive events [6] [%] | vesicle binding response [6] | inhibition [7] | superoxide response (% of plate) [8] | aptamer binding inhibition [9] | response [10] | inhibition [11] | response [12] | binding (% of control) [13] | efflux inhibition (fraction of control) [14] | inhibition [15] | differentiation response [16] |
| --- | --- | --- | --- | --- | --- | --- | --- | --- | --- | --- | --- | --- | --- | --- | --- | --- | --- |
| Nc1nc(SCc2ccc([N+](=O)[O-])cc2)c2ncn(C3OC(CO)C(O)C3O)c2n1 (stereo not drawn) | 108% (inactive) | 99.7% (inactive) | 106% (inactive) | 100% (inactive) | 107% (inactive) | 63.2 | 169% (inactive) | 8.29% (inactive) | 105% (inactive) | 0% (inactive) | -15.6% (inactive) | 14.6% (inactive) | 0.04% (inactive) | 98.1% (inactive) | -0.07 (inactive) | 2% (inactive) | -7.5% (inactive) |
| Nc1nnc(CSCc2ccc(Cl)cc2Cl)s1 | 101% (inactive) | 98.7% (inactive) | 105% (inactive) | 105% (inactive) | 105% (inactive) | 58.8 | 162% (inactive) | -11.8% (inactive) | 95.2% (inactive) | -1% (inactive) | -6.41% (inactive) | 5.12% (inactive) | 3.83% (inactive) | 112% (inactive) | 0.47 (active) | 0% (inactive) | 10.1% (inactive) |
| O=C(O)CCCCCNC(=O)Nc1ccc2c(c1)OCCO2 | 101% (inactive) | 115% (inactive) | 112% (inactive) | 77% (inactive) | 91.2% (inactive) | 49.7 | 207% (inactive) | -12% (inactive) | 105% (inactive) | -3% (inactive) | -9.55% (inactive) | -7.04% (inactive) | -4.4% (inactive) | 108% (inactive) | 0.12 (inactive) | 7% (inactive) | -3.28% (inactive) |
| CC(C)(CO)CNC(=O)CC1C(=O)NCCN1CC(c1ccccc1)c1ccccc1 (stereo not drawn) | 97.8% (inactive) | 106% (inactive) | 86.3% (inactive) | 114% (inactive) | 96% (inactive) | 65.3 | 7860% (inactive) | 3.67% (inactive) | 115% (inactive) | -1% (inactive) | -3.26% (inactive) | -0.19% (inactive) | 0.18% (inactive) | 99.5% (inactive) | 0.05 (inactive) | 7% (inactive) | -8.8% (inactive) |
| COc1ccc2c(c1O)Cc1ccccc1C2=O | 94.8% (inactive) | 139% (inactive) | 110% (inactive) | 84.7% (inactive) | 92.4% (inactive) | 56.5 | 220% (inactive) | -13.9% (inactive) | 117% (inactive) | 0% (inactive) | 0.34% (inactive) | 46.1% (inactive) | -2.94% (inactive) | 104% (inactive) | -0.06 (inactive) | 109% (active) | -0.82% (inactive) |
| COc1cccc(CC2CC(=O)N(c3ccc4c(C)cc(=O)oc4c3)C2=O)c1 (stereo not drawn) | 99.5% (inactive) | 106% (inactive) | 87.2% (inactive) | 132% (inactive) | 97.1% (inactive) | 61 | 238% (inactive) | -0.43% (inactive) | 93.9% (inactive) | 2% (inactive) | 5.39% (inactive) | -2.24% (inactive) | 8.95% (inactive) | 98.9% (inactive) | -0.06 (inactive) | 4% (inactive) | 39.2% (inactive) |
| Cc1cccc(C(=O)c2cccc(C)c2)c1 | 105% (inactive) | 103% (inactive) | 109% (inactive) | 105% (inactive) | 105% (inactive) | 56 | 45.4% (inactive) | 12% (inactive) | 104% (inactive) | 0% (inactive) | -8.97% (inactive) | -6.55% (inactive) | 1.1% (inactive) | 98.7% (inactive) | -0.17 (inactive) | 1% (inactive) | -7.57% (inactive) |
| O=C(O)c1ccccc1C(=O)OCCCCOC(=O)c1ccccc1C(=O)O | 104% (inactive) | 85.6% (inactive) | 105% (inactive) | 82.2% (inactive) | 98.6% (inactive) | 64.9 | 1380% (inactive) | -0.45% (inactive) | 88% (inactive) | 6% (inactive) | -3.48% (inactive) | -4.07% (inactive) | 1.28% (inactive) | 92.7% (inactive) | 0.21 (inactive) | 2% (inactive) | 4.15% (inactive) |
| S=C(NCCOCCOCCNC(=S)Nc1ccccc1)Nc1ccccc1 | 98.6% (inactive) | 103% (inactive) | 86.3% (inactive) | 108% (inactive) | 97.4% (inactive) | 64.8 | 250% (inactive) | -22.3% (inactive) | 134% (inactive) | 3% (inactive) | 2.38% (inactive) | -17% (inactive) | 6.24% (inactive) | 99.9% (inactive) | 0.55 (active) | 4% (inactive) | 5.6% (inactive) |

Source: PubChem BioAssay
